Source: PubChem BioAssay (National Center for Advancing Translational Sciences (NCATS))
The entries come from a sample that favours hits as a whole.
Tb PYK inh = T. brucei pyruvate kinase inhibition; Q57TT1; TbPYK enzyme, Kinase-Glo Plus ATP luminescence, 45 min; Potency, µM (titrated, usually from 76.8 µM), inactives show at the highest dose activity, negative = inhibition, actives largely listed as inhibitors; 410,000 tested, 0.12% active; AID 624173; note: potency is the fitted concentration of half-maximal effect; % is set by controls: 0 for no effect and ±100 for the full control effect; nearly all actives have a fitted effect of over 50% in size
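ADP (130 uM final) triggers the TbPYK reaction after compound addition; incubation is 45 min at room temperature. Kinase-Glo Plus is then added and luminescence imaged. Normalized data are fitted to concentration-effect curves.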
LmPK inhibitor = LmPK (Leishmania mexicana) enzyme inhibition; Q27686; 290,000 tested, 0.37% active; Potency, µM (doses to about 57.5 µM), without a hit: at the highest dose activity change, negative = inhibition, most hits filed as inhibitors; purified LmPK, Kinase-Glo ATP luminescence, 1 h; note: potency is the fitted concentration of half-maximal effect; % is set by controls: 0 for no effect and ±100 for the full control effect
Target sequence (Q27686 whole entry, looked up): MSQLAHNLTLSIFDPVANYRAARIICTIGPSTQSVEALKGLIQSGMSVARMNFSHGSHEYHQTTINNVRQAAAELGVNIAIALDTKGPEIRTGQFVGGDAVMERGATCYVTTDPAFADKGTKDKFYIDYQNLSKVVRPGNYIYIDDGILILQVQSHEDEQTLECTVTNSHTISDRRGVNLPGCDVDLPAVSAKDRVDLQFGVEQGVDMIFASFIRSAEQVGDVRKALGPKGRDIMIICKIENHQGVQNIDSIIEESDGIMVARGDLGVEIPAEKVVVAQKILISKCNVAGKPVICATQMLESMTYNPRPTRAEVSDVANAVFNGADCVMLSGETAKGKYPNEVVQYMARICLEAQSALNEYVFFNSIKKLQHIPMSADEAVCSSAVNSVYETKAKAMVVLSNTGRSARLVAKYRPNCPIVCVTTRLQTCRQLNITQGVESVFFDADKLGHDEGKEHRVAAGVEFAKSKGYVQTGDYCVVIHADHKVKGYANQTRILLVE
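ATP generated from ADP (0.1 mM) and PEP (0.5 mM) by 0.1 nM LmPK over 1 h at room temperature (pH 7.2 imidazole buffer) was detected by coupled luciferase luminescence. Values were normalized to uninhibited and no-enzyme wells.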
Shiga inhibitor = Shiga toxin inhibition. AID 2315. inhibition, % at 38.7 µM. Vero cells, Shiga toxin protein synthesis inhibition reporter. 290,000 tested, 9.2% active; in the data active = inhibition mostly above about 28%, no sharp cut-off; inactive = mostly below about 43%; note: 0% is about no effect
Cycloheximide cs = affects cycloheximide protein synthesis inhibition readout, counter-screen; cell reporter, cycloheximide protein synthesis inhibition counterscreen; max response, %; 300,000 tested, 12% active; in the data active = max response mostly above about 13%, no sharp cut-off; inactive = mostly below about 14%; note: read at 38.3 µM for the half of the compounds with a filed dose; 0% is about no effect
RE007 growth inh = less growth of the S. pombe RE007 Vpr strain | S. pombe RE007 Vpr strain, BacTiter-Glo ATP luminescence, 24 h | Potency, µM (doses to about 92.2 µM), without a hit: top-dose activity change, negative = less growth, most hits filed as inhibitors | 360,000 tested, 0.21% active | AID 651644; active = well fitted falling curve with a large enough effect; note: potency is the fitted concentration of half-maximal effect; % is set by controls: 0 for no effect and ±100 for the full control effect; nearly all actives have a fitted effect of over 50% in size
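Fission yeast strain RE007, carrying one chromosomally integrated HIV-1 vpr copy, was seeded at OD 0.01 in PMG+AL medium with 23 nL pinned compound. After 24 h at 30 °C and 99% humidity, viability was read by BacTiter-Glo luminescence.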
FBPA Giardia inh = inhibitors of Giardia lamblia fructose-1,6-bisphosphate aldolase; 290,000 tested, 0.71% active; A8B2U2; purified Giardia FBPA; Potency, µM (series often up to 59.6 µM), for the others: at the top dose activity, negative = inhibition, hits mostly inhibitors; note: potency is the fitted concentration of half-maximal effect; % is set by controls: 0 for no effect and ±100 for the full control effect; nearly all actives have a fitted effect of over 55% in size
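Giardia FBPA (40 nM reagent) was preincubated 10 min at RT with compound (up to 57.5 uM final), then substrate plus GAPDH/TPI/NAD/arsenate coupling system with diaphorase/resazurin was added; resorufin fluorescence (525/598 nm) was read after 20 min.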
* marks the source's active call; other numbers are inactive results; [ ] = remark or other dose. Unless noted, calls come from the whole dose curve; as a rule, active = well fitted curve in the direction sought with a large enough effect; inconclusive = small, poorly fitted or top-dose-only effect, or another doubt; inactive = no such curve, though single readings can be large; an effect the other way counts as inactive or inconclusive.

How did COc1ccc(/C=C2\SC(=O)N(CCNC(=O)Cn3cnnn3)C2=O)cc1 do in these assays?
Tb PYK inh: -5.6%; LmPK inhibitor: -3.4%; Shiga inhibitor: 156.9*; Cycloheximide cs: 32.2*; RE007 growth inh: -15.9%; FBPA Giardia inh: 4.7%

Results for CC1(C)CC(=O)c2sc(NC(=O)CN3CCCCC3)nc2C1 ?
Tb PYK inh: -3.8%; LmPK inhibitor: -2.1%; Shiga inhibitor: 27.2; Cycloheximide cs: 15.8; RE007 growth inh: -0.9%; FBPA Giardia inh: -14.7%

Results for CCNC(=S)N/N=C/c1sccc1C ?
LmPK inhibitor: 0.0%; Shiga inhibitor: 33.7*; Cycloheximide cs: 6.1; FBPA Giardia inh: 3.1%

What do the screens show for `CCOC(=O)OCC1OC(c2ccccc2)C=CC1Oc1cccc(N(C)C)c1` (centres undefined)?
FBPA Giardia inh: -5.0%[12.9 µM]

What do the screens show for `CCCN(CCC)C1CC(=O)N(Cc2ccccc2)C1=O` (centres undefined)?
Tb PYK inh: -9.0%; LmPK inhibitor: -1.1%; Shiga inhibitor: 15.4; Cycloheximide cs: 10.6; RE007 growth inh: 14.1µM*; FBPA Giardia inh: 0.2%

How did O=C(c1ccc(Cl)c(S(=O)(=O)N2CCCCCC2)c1)N1CCCCC1 do in these assays?
Tb PYK inh: -5.9%; LmPK inhibitor: 1.1%; Shiga inhibitor: 38.9*; Cycloheximide cs: 16.6*; RE007 growth inh: -3.2%

What do the screens show for `CC(=O)c1c(C)[nH]c(C(=O)Nc2cccc(C)n2)c1C`?
Tb PYK inh: -2.4%; LmPK inhibitor: -17.3%; Shiga inhibitor: 59.2*; Cycloheximide cs: 30.3*; RE007 growth inh: -7.0%

What do the screens show for `Cc1cc(C)c2c(=O)n(CC(=O)Nc3ccc(Cl)cc3)sc2n1`?
Tb PYK inh: inconclusive; LmPK inhibitor: -22.5%; Shiga inhibitor: 18.4; Cycloheximide cs: 1.1; RE007 growth inh: -4.9%; FBPA Giardia inh: -26.4%

How did COC(=O)c1ccc(NC(=O)c2ccc(NC(=O)C3CCCO3)cc2)cc1 (centres undefined) do in these assays?
Tb PYK inh: 2.7%; LmPK inhibitor: 2.8%; Shiga inhibitor: -13.0; Cycloheximide cs: 6.8; RE007 growth inh: -14.6%; FBPA Giardia inh: 1.3%

How did COc1cc(/C=N/n2c(C)n[nH]c2=S)ccc1OCc1ccc(F)cc1 do in these assays?
Tb PYK inh: inconclusive; LmPK inhibitor: -0.8%; Shiga inhibitor: 65.3*; Cycloheximide cs: 48.5*; RE007 growth inh: -2.3%; FBPA Giardia inh: 7.6%

How did Cc1cccc(S(=O)(=O)c2c(C)cc(C)[nH]c2=O)c1 do in these assays?
Tb PYK inh: -4.8%; LmPK inhibitor: -3.0%; Shiga inhibitor: 27.9; Cycloheximide cs: 29.7*; RE007 growth inh: 3.4%; FBPA Giardia inh: 8.0%

Results for CC1(CCc2ccccc2)NC(=O)N(CC(=O)N2CCc3ccccc32)C1=O (centres undefined) ?
Tb PYK inh: 0.6%; RE007 growth inh: 2.8%

How did Cc1cc(/C=N/NC(=O)c2ccsc2)c(C)n1-c1cnccn1 do in these assays?
Tb PYK inh: -7.4%; LmPK inhibitor: -1.5%; Shiga inhibitor: 86.6*; Cycloheximide cs: 42.1*; RE007 growth inh: 9.7%; FBPA Giardia inh: -11.5%

What do the screens show for `O=C1N/C(=C\c2ccc(O)cc2)C(=O)c2ccccc21`?
Tb PYK inh: inconclusive; LmPK inhibitor: 10µM*; Shiga inhibitor: 42.0; Cycloheximide cs: 33.9*; RE007 growth inh: -26.5%; FBPA Giardia inh: inconclusive

How did Cn1nc(C(=O)Nc2cccc(Cl)c2)cc1C(=O)Nc1cccc(Cl)c1 do in these assays?
Tb PYK inh: 4.7%; LmPK inhibitor: -1.7%; Shiga inhibitor: 11.6; Cycloheximide cs: -3.2; RE007 growth inh: 14.9%; FBPA Giardia inh: -7.3%

Results for O=C(c1ccc(-c2ccccc2)cc1)N1CCN(c2nc3ccccc3o2)CC1 ?
Tb PYK inh: -15.3%; LmPK inhibitor: 5.8%; Shiga inhibitor: 13.5; Cycloheximide cs: 15.1*; RE007 growth inh: 5.6%; FBPA Giardia inh: 1.5%

Results for O=C(O)COCc1nc2ccccc2s1 ?
Tb PYK inh: -11.5%; LmPK inhibitor: -2.7%; Shiga inhibitor: -6.5; Cycloheximide cs: -3.0; RE007 growth inh: -1.8%; FBPA Giardia inh: 4.1%

What do the screens show for `CSc1nnc(NC(=O)c2nc(S(=O)(=O)Cc3ccccc3F)ncc2Cl)s1`?
Tb PYK inh: -5.7%; LmPK inhibitor: 7.3%; Shiga inhibitor: 35.7*; Cycloheximide cs: 50.9*; RE007 growth inh: -7.3%; FBPA Giardia inh: inconclusive

Results for CCc1ccc(-n2c(Cc3ccccc3)nnc2SCc2nc(-c3cccs3)no2)cc1 ?
Tb PYK inh: -5.8%

What do the screens show for `COCCNc1nnc(SC(C)C(=O)Nc2c(C)n(C)n(-c3ccccc3)c2=O)s1` (centres undefined)?
Tb PYK inh: -5.1%; LmPK inhibitor: 0.2%; Shiga inhibitor: -6.3; Cycloheximide cs: -0.8; RE007 growth inh: 0.5%

How did CCCCCC=CCC=CCCCCCCCC(=O)OCC do in these assays?
Tb PYK inh: 6.3%

Results for O=c1c(O)c(-c2ccc(O)c(O)c2)oc2cc(O)cc(O)c12 ?
Tb PYK inh: 20.4%; LmPK inhibitor: 1.8%; Shiga inhibitor: 24.8; Cycloheximide cs: 30.1*; RE007 growth inh: 3.9%[18.4 µM]; FBPA Giardia inh: inconclusive

How did Cc1nc2ccccn2c1C(=O)N/N=C/c1ccccc1 do in these assays?
Tb PYK inh: 5.6%; LmPK inhibitor: 6.9%; Shiga inhibitor: 47.6; Cycloheximide cs: 19.7*; RE007 growth inh: 1.7%; FBPA Giardia inh: 7.2%

What do the screens show for `CCCC[C@@H](C)/C=C(C)/C=C(\C)C(=O)NC1=C[C@@](O)(/C=C/C=C/C=C/C(=O)NC2=C(O)CCC2=O)[C@@H]2O[C@@H]2C1=O`?
Shiga inhibitor: 5.9; Cycloheximide cs: 5.9; FBPA Giardia inh: -8.8%

Results for O=[N+]([O-])c1ccc(-c2csc(N3CCCCCC3)n2)cc1 ?
Tb PYK inh: -6.2%; LmPK inhibitor: 1.5%; Shiga inhibitor: 26.4; Cycloheximide cs: 17.2*; RE007 growth inh: 4.3%; FBPA Giardia inh: 0.9%

How did Cc1ccc(NC(=O)NCc2ccc3c(c2)OCO3)cc1 do in these assays?
Tb PYK inh: -3.0%; LmPK inhibitor: -0.4%; Shiga inhibitor: 27.2; Cycloheximide cs: 15.6*; RE007 growth inh: 19.2%; FBPA Giardia inh: 2.1%

How did O=C(Nc1ccccc1)Nn1cnnc1 do in these assays?
Tb PYK inh: 1.0%; LmPK inhibitor: 4.5%; Shiga inhibitor: -7.4; Cycloheximide cs: -4.1; RE007 growth inh: -9.4%; FBPA Giardia inh: 7.8%

Results for CC(C)OCCCN1C(=O)c2[nH]nc(-c3ccccc3O)c2C1c1cccc(OCc2ccccc2)c1 (centres undefined) ?
Tb PYK inh: -0.8%

What do the screens show for `CC(C)(C)c1ccc(C(=O)N2CCN(c3nc4ccccc4o3)CC2)cc1`?
Tb PYK inh: 7.5%; LmPK inhibitor: 0.0%; Shiga inhibitor: -1.6; Cycloheximide cs: -1.9; RE007 growth inh: 3.8%; FBPA Giardia inh: 2.1%

How did O=C(NCc1nc2ccccc2n1Cc1ccccc1Cl)c1ccccc1 do in these assays?
Tb PYK inh: 5.0%

What do the screens show for `NC(=O)c1cc([N+](=O)[O-])ccc1NCCc1ccccc1`?
Tb PYK inh: -0.1%; LmPK inhibitor: 6.6%; Shiga inhibitor: 1.3; Cycloheximide cs: active; RE007 growth inh: 3.8%; FBPA Giardia inh: 3.1%
